ChEMBL document CHEMBL3988442, “University of Dundee, Small-Polar-MMV Screening Library” (2021)
About 13,000 (27%) of roughly 48,000 compounds showed an effect of 50% or more. Some of the results follow.

These compounds were tested on Wolbachia pipientis (assay: Anti-Wolbachia Cell-Based Screen). Conditions: 5 µM.
Assay type: functional
Design: scale not given: in the data most compounds retested in dose-response had high values

Structure (SMILES) | Percent Effect
COc1ccccc1N1CCN(Cc2nc(C)c(C)o2)CC1 | -4.949%
Cc1cccc(C)c1NC(=O)c1cccc(CN2CCCC2C)c1 (stereo unspecified) | 11.58%
Cc1nn(C)c(N(C)C)c1CNCc1cccc(CN(C)C(C)C)c1 | 4.552%
COc1ccc(C)cc1C(C)NC(=O)Cn1ccc(=O)n(C)c1=O (stereo unspecified) | 121.4%
O=C(NCc1cccnc1)[C@@H]1CC[C@@H]2[C@@H](CCN2c2ncccn2)O1.O=C(O)C(F)(F)F.O=C(O)C(F)(F)F | 3.562%
CCSCCNC(=O)c1ccc(S(=O)(=O)N2C[C@@H]3C[C@H]2CN3)cc1 | -8.721%
OCC1(O)CCN(Cc2noc(-c3ccccc3)n2)CC1 | 112.4%
COCCOc1ncccc1CNC(=O)N1CCOCC1 | -0.8625%
CCOCCN1CCN(Cc2cccc(C(=O)N(C)C)c2)CC1 | -1.534%
O=C(N[C@@H]1CN(Cc2cccc(F)c2)C[C@H]1O)c1cscn1 | 114.1%
CN(Cc1cn2c(n1)CN(Cc1ccc(F)cc1)CC2)Cc1ccco1.O=C(O)C(F)(F)F.O=C(O)C(F)(F)F | 12.2%
Cc1nn(C)cc1CCC(=O)N1CCCC(n2cncn2)C1 (stereo unspecified) | -0.08809%
O=C(Nc1ccc(-c2csnn2)cc1)N1CCN2CCCCC2C1 (stereo unspecified) | 5.858%
Cc1ncsc1C(=O)NC1CCN(CC(=O)N(C)C(C)(C)C#N)CC1 | -1.04%
CNc1nccnc1C1CN(Cc2ccc3[nH]ccc3c2)CCO1 (stereo unspecified) | 136.6%
CCC(C(=O)NC1CCN(S(C)(=O)=O)CC1)n1cccn1 (stereo unspecified) | -1.013%
CC1CCCN(c2nccn3c(=O)[nH]nc23)C1 (stereo unspecified) | 119.4%
CC(C)c1cc(NCC2(N(C)C)CCCC2)ncn1 | -5.055%
Cc1cc(-c2cnc(NC3CC3)nc2-c2ccco2)on1 | 84.65%
CCSc1ccc(C(=O)Nc2c(C)nn(C(C)C)c2C)cn1 | 10.44%
Cc1csc(N2CCCN(C(=O)CCN3CCCC3=O)CC2)n1 | 4.733%
CCC(=O)NCCCn1c(-c2cccnc2C)cc2cccnc21.Cl | 116.3%

Structure (SMILES) | Percent Effect
COc1ccc(CNC2CCCN(Cc3noc(C)n3)C2)cc1F (stereo unspecified) | -5.655%
Cn1ccnc1C1CCCN(C(=O)c2ccc3nccnc3c2)C1 (stereo unspecified) | 95.06%
CCC(C)Oc1cc(C(=O)Nc2nnc(C(C)C)[nH]2)ccn1 (stereo unspecified) | -13.47%
Cc1cc(=O)[nH]c(CCNC(=O)C(c2ccc(F)cc2)N(C)C)n1 (stereo unspecified) | 1.632%
O=C(NCCCc1ccncc1)C1CCCN(Cc2ccco2)C1 (stereo unspecified) | 21.32%
O=C(O)c1ccccc1C1CCN(C2Cc3ccccc3C2)C1 (stereo unspecified) | 0.3893%
CCS(=O)(=O)c1ccc(NCc2csc(C(C)C)n2)cc1 | 5.353%
Cc1nc(N)sc1C(=O)N1CCCC(c2nccn2CCCN(C)C)C1 (stereo unspecified) | 8.356%
CC(C)CCN1C2(CCN(c3ncccn3)C2)c2ccccc2S1(=O)=O (stereo unspecified) | 105.2%
COc1cccc(O)c1CN1CCCC(Nc2cccc(F)c2)C1 (stereo unspecified) | -13.27%
Cn1cc(C(=O)N2CCCC(n3cncn3)C2)ccc1=O (stereo unspecified) | -4.437%
Cc1cncc(C(=O)N2CCN(c3cnn(C)c(=O)c3)CC2)c1 | -23.7%
CC(C)NC(=O)c1cc(Br)cc(S(=O)(=O)N2CCOCC2)c1F | -9.649%
Cc1cc(NC(=O)CN2CCc3nn(C)c(=O)cc3C2)on1 | -13.84%
COc1ccc(C2(NC(=O)CCn3cncn3)CCCCC2)cc1 | -6.832%
CCc1noc(C(C)N2CCCN(Cc3noc(C4CC4)n3)CC2)n1 (stereo unspecified) | 8.614%
c1ccc(CN2CCC(NCCSc3ncn[nH]3)C2)cc1 (stereo unspecified) | 12.73%
O=C(CCc1cscn1)N1CCCC(n2ccnc2)C1 (stereo unspecified) | -7.112%
O=C(O)C(F)(F)F.O=C(O)C(F)(F)F.c1cc(C2CC2)n2cnc(C3CN(Cc4ccncc4)CCO3)c2c1 (stereo unspecified) | 5.365%
O=C(c1cc(CC2(NCc3ccccc3)COC2)no1)N1CCCCC1 | 5.452%
CCSc1ncc(-c2cc(C3CCC3)nc(N)c2C#N)cn1 | 87.05%
CCN(CC1CN(Cc2ncc[nH]2)CCO1)c1cccnn1 (stereo unspecified) | 4.051%

Structure (SMILES) | Percent Effect
CCCNc1ncc(-c2cc(C3CC3)nc(N)c2C#N)cn1 | 97.87%
CS(=O)(=O)N1CCCC12CCCN(C(=O)c1ccncc1)C2 (stereo unspecified) | -13.2%
COc1ccc(C(C)N2CCC(CNC(C)=O)CC2)cc1Cl (stereo unspecified) | 4.452%
Cc1nc(CNC(=O)NC2CCN(c3cccc(Cl)c3)C2)no1 (stereo unspecified) | 1.056%
CCc1nnsc1C(=O)NC1CCN(c2ccccn2)CC1 | -15.93%
COc1cccc(CC(=O)N2CC[C@@H]3[C@H](CC2)N(C)CCS3(=O)=O)c1.O=C(O)C(F)(F)F | 107.9%
Cc1ccc([C@]2(O)CC[C@H]3CN(Cc4cccc(Cl)c4Cl)C[C@H]32)nc1.O=C(O)CC(O)(CC(=O)O)C(=O)O | -1.737%
CC(C)(C)c1cn2nc(N3CCC[C@@H]3CO)sc2n1 | -4.736%
Cc1csc(C(C)(C)NCCCS(C)(=O)=O)n1 | -31.79%
COCCC1CN(c2nc(-c3ccccc3)nc3c2CCNC3)CCO1 (stereo unspecified) | -17.27%
CCc1ncc2c(n1)CN(Cc1cccc3c1OCCO3)CC2 | -19.5%
CCn1cc(CN2C[C@H]3CC[C@@H]2CN(C(=O)c2ccncc2)C3)cn1 | 5.818%
COCCN1C(=O)[C@H]2CC[C@@H]1CN(C(=O)Cc1c(F)cccc1Cl)C2 | -1.329%
Cc1cc(=O)n2nc(Oc3cccc(I)c3)sc2n1 | 98.58%
CN(CC(=O)Nc1cccnc1)CC1CCCN1c1cccnn1 (stereo unspecified) | -11.55%
Cc1cc(CN(C)Cc2ncc(-c3ccccc3)o2)no1 | 85.66%
COc1cccc(CNCc2c(C)nc3sc(C)cn23)c1OC | -11.36%
Cc1cc(CN2C[C@@H](N3CCN(C)CC3)[C@H]3OCCC[C@H]32)oc1C.O=C(O)C(F)(F)F.O=C(O)C(F)(F)F.O=C(O)C(F)(F)F | 8.988%
CN(C)Cc1cc(=O)n2c(n1)CN(S(=O)(=O)C1CC1)CCC2.O=C(O)C(F)(F)F | 96.54%
Cn1cnnc1CNC(=O)C1CCCN(Cc2ccccc2)C1 (stereo unspecified) | -10.08%
Cc1ccc(-n2nnc(C(=O)NC(C)C)c2C2CC2)cc1 | 124.2%
Cc1ccc(C(=O)N2CCc3ncnc(C)c3CC2)o1 | -4.866%
